Data on 11 compounds can be found in PubChem BioAssay (Tox21).

Experiment [1] can be described thus: qHTS assay to identify small molecule agonists of the NFkB signaling pathway - cell viability counter screen (AID 1159515; calls by dose curve; note: series mostly up to about 61 µM; nearly all actives have a fitted effect of over 55% in size). Put shortly: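 Viability in NFkB-bla ME-180 cells was measured by CellTiter-Glo luminescence, 30 min room temperature, in wells already treated 5 hr with compounds and read for reporter FRET.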
Experiment [2] in a line: qHTS assay to identify small molecule agonists of the endoplasmic reticulum stress response signaling pathway (AID 1159516; active = well fitted activation curve with a large enough effect in the signal ratio in the repeat runs, not every such curve was filed as active; the % refers to the signal ratio). In short, it runs like this:
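ER stress element reporter (bla) in HeLa. 1,500 cells/well, overnight attachment; 5 hr compound; 2 hr RT substrate; dual-emission fluorescence.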

Experiment [3] is described as follows: qHTS assay to identify small molecule agonists of the endoplasmic reticulum stress response signaling pathway - cell viability counter screen (AID 1159517; calls by dose curve;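 note: HeLa cells carrying an ER stress response element beta-lactamase reporter; series mostly up to about 61 µM; nearly all actives have a fitted effect of over 50% in size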). Put shortly:
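CellTiter-Glo was added to wells already read for beta-lactamase FRET, and luminescence was recorded 30 min later. Cells: ESRE-bla HeLa, 1,500 per well, compound exposure 5 hr at 37 C.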

A short description of experiment [4]: qHTS assay to identify small molecule antagonists of the retinoid-related orphan receptor gamma (ROR-gamma) signaling pathway - cell viability counter screen (AID 1159520). Note: nearly all actives have a fitted effect of over 50% in size. Put shortly: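 Tet-on ROR gamma CHO cells (1,000/well) were plated 4 hr, given compounds in DMSO for 2 hr at 37 C, then induced with 1 uM final doxycycline for 16 hr. Viability was read as ATP by CellTiter-Glo luminescence after 30 min.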

Experiment [5] concerns the target Nuclear receptor ROR-gamma (Homo sapiens) (UniProt P51449). As to the kind of experiment: qHTS assay to identify small molecule antagonists of the retinoid-related orphan receptor gamma (ROR-gamma) signaling pathway (AID 1159521;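 note: CHO cells with doxycycline inducible ROR-gamma driving an RORE luciferase reporter; top concentration of the series differs between compounds; nearly all actives have a fitted effect of over 50% in size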). In short, it runs like this: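 Test compounds were applied to Tet-on RORγ CHO cells 2 h ahead of doxycycline hyclate (1 uM final). Luciferase reporter activity was quantified by luminescence after 16 h at 37 C and 5% CO2.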

Experiment [6] is described as follows: qHTS assay to identify small molecule agonists of the AP-1 signaling pathway (AID 1159526; calls by dose curve).
Experiment [7] can be described thus: qHTS assay to identify small molecule agonists of the RXR signaling pathway - cell viability counter screen (AID 1159529). Note: series mostly up to about 77 µM; nearly all actives have a fitted effect of over 50% in size. Put shortly: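 Compounds dissolved in DMSO were pinned onto HEK 293T cells carrying a beta-lactamase reporter under RXR-alpha control and incubated 16 hr. Cytotoxicity was then quantified by CellTiter-Glo luminescence.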
A short description of experiment [8]: qHTS assay to identify small molecule antagonists of the retinoid acid receptor (RAR) signaling pathway - cell viability counter screen (AID 1159551). Note: nearly all actives have a fitted effect of over 35% in size. Put shortly:
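Following overnight attachment, C3RL4 reporter cells received DMSO-dissolved compounds and then retinol (1 uM final). Six hours later at 37 C, ATP content was measured by CellTiter-Glo luminescence.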

Experiment [9] can be described thus: qHTS assay to identify small molecule antagonists of the retinoic acid receptor (RAR) signaling pathway (AID 1159552; note: nearly all actives have a fitted effect of over 50% in size; note: potency is the fitted concentration of half-maximal effect). In short, it runs like this: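 Test chemicals and DMSO controls were pin-transferred onto C3RL4 cells a day after seeding; retinol (1 uM final) followed at once. Luminescent reporter output was quantified after 6 hr of co-incubation and 30 min with detection reagent.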

Experiment [10] is described as follows: qHTS assay to identify small molecule antagonists of the estrogen related receptor (ERR) signaling pathway from Tox21 library - cell viability counter screen (AID 1224834). Note: nearly all actives have a fitted effect of over 30% in size. In short, it runs like this: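 Viability readout (CellTiter-Fluor fluorescence, 30 min at 37 C) multiplexed with the ERR assay; cells treated 17.5 h at 37 C with compounds delivered in DMSO.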

Experiment [11] is described as follows: qHTS assay to identify small molecule antagonists of the vitamin D receptor (VDR) signaling pathway - cell viability counter screen (AID 743225). Note: nearly all actives have a fitted effect of over 50% in size. Put shortly:
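Compounds were pinned onto VDR-bla HEK 293T cells together with 1-alpha,25-dihydroxyvitamin D3 at 3 nM final. After 16 h at 37C and 5% CO2 plus the reporter readout, cell viability was measured by CellTiter-Glo luminescence (30 min, room temperature).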

A short description of experiment [12]: qHTS assay to identify small molecule agonists of the AP-1 signaling pathway - cell viability counter screen (AID 1159525; calls by dose curve; note: nearly all actives have a fitted effect of over 55% in size). Put shortly: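 ME-180 AP-1-bla, 2500 cells/well, Opti-MEM + 0.5% dialyzed FBS; overnight 37 °C; cpd 15-pt titration, 5 h 37 °C; CellTiter-Glo 30 min RT; luminescence read; normalised to TOAB and DMSO controls.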
Experiment [13] concerns the target Retinoic acid receptor RXR-alpha (Homo sapiens) (UniProt P19793). The experiment is described as follows: qHTS assay to identify small molecule agonists of the RXR signaling pathway (AID 1159527; calls by dose curve; note: nearly all actives have a fitted effect of over 35% in size). Put shortly: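 Using 9-cis retinoic acid as the reference agonist, chemicals were tested in HEK 293T cells […] for 16 hr; substrate loading lasted 2 hr at room temperature.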

Experiment [14] in a line: qHTS assay to identify small molecule antagonists of the estrogen related receptor (ERR) signaling pathway - cell viability counter screen (AID 1224818). Note: series mostly up to about 46 µM. In short, it runs like this:
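Here, ERR cells are plated at 2,000 cells per well, allowed 6 h to attach, and treated with compounds in DMSO for 17.5 h at 37 C. CellTiter-Fluor is then added and fluorescence read after 30 min.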

Experiment [15] in a line: qHTS assay to identify small molecule antagonists of the estrogen related receptor signaling pathway with the pleiotropic PPARgamma coactivator (PGC) cell viability counter screen (AID 1224822; note: series mostly up to about 46 µM). In short, it runs like this: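 qHTS format, DMSO compound stocks pin-transferred onto PGC/ERR cells 6 h after plating; 17.5 h exposure at 37 C, then CellTiter-Fluor fluorescence.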

The nature of experiment [16]: qHTS assay to identify small molecule agonists of the retinoic acid receptor (RAR) signaling pathway (AID 1159553). Put shortly:
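Cell line C3RL4, RARE luciferase reporter. Treatment: compounds in DMSO, 6 hr, 37 C, 5% CO2, after overnight plating. Detection: luminescence, 30 min RT after reagent.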

Records with an inconclusive call do not appear. A number with no mark means an inactive call. The source made the active and inactive calls. Unless noted, calls come from the whole dose curve; as a rule, active = well fitted curve in the direction sought with a large enough effect in the repeat runs; inconclusive = weak or mixed curves; inactive = no such curve, though single readings can be large; an effect the other way counts as inactive or inconclusive.

Retinoic acid receptor RXR-alpha (Homo sapiens), sequence (P19793 whole entry, looked up): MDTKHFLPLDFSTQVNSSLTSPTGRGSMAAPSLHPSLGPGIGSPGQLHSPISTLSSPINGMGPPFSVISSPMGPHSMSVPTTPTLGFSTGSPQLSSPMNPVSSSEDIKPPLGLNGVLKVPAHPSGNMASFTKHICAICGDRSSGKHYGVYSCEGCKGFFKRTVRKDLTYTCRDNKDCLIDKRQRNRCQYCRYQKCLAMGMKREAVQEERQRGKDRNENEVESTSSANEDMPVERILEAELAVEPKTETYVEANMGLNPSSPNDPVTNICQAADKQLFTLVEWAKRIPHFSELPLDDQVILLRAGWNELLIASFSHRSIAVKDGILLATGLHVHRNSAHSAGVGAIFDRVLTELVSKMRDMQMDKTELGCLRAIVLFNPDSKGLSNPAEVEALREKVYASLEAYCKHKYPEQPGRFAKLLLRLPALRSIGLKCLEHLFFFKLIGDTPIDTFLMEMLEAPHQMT

On to `CCCC(C)C(=O)OCC` (configuration not stated), for which the compound was called inactive in experiment [1], in experiment [2], in experiment [3], in experiment [4], in experiment [6] and in [8]. Moreover, the Potency entry in [5], in [7], in experiment [9] and in experiment [10] was “inactive” each time.
With `CCCCCCCCCCCCCCCCCCO`, the outcome in experiment [11], in experiment [1], in experiment [2], in experiment [3], in experiment [4] and in experiment [12] was inactive. The outcome in [6] and in experiment [8] was inactive. Also, the Potency result in experiment [13], in experiment [7] and in [10] was “inactive” throughout.
Regarding `CO[Si](C)(OC)c1ccccc1`, the call in [11], in experiment [1], in experiment [2], in experiment [3], in experiment [4] and in [12] was inactive. In addition, the result in experiment [6] and in experiment [8] was inactive. Also, the Potency result in [7] is “inactive”.
Turning to `CCCCCC(C)N` (configuration not stated), the outcome in experiment [11], in experiment [1], in [2], in experiment [3], in [4] and in experiment [12] was inactive. The compound was classed as inactive in experiment [6] and in [8]. Further, the Potency result in [13], in experiment [7] and in experiment [10] was “inactive” in each case.
Turning to `CC(=O)C1CCCCC1=O` (configuration not stated), the compound was called inactive in experiment [1], in experiment [2], in [3], in experiment [4], in [12] and in experiment [6]. In experiment [8], the result was inactive. In addition, the Potency entry in experiment [13], in experiment [7] and in experiment [10] was “inactive” in each case.
Regarding `CN1[C@@H]2CC[C@H]1CC(OC(=O)C(O)c1ccccc1)C2` (some centres not stated), the result in [1], in experiment [2], in experiment [3], in experiment [4], in experiment [12] and in experiment [6] was inactive. In addition, the compound was called inactive in [8]. The Potency entry in [13], in [7] and in experiment [10] was “inactive” throughout.
As for `Cc1ccc(C(=O)c2ccccc2)cc1`, the outcome in experiment [11], in experiment [1], in experiment [2], in experiment [3], in experiment [4] and in experiment [12] was inactive. The result in [6] and in experiment [8] was inactive. Besides, the Potency result in [13], in [7], in experiment [9] and in experiment [10] was “inactive” throughout.
With `CC(C)(C)C(=O)Oc1ccc(S(=O)(=O)Nc2ccccc2C(=O)NCC(=O)O)cc1`, the compound was classed as inactive in experiment [11], in [1], in experiment [2], in [3], in experiment [4] and in experiment [12]. Further, the compound was classed as inactive in experiment [6], in experiment [8], in experiment [14] and in experiment [15]. The Potency entry in [13], in experiment [7] and in [10] was “inactive” each time.
Consider `COC(=O)C1=C(C)NC(C)=C(C(=O)OC(C)C)C1c1cccc2nonc12` (configuration not stated), for which the compound was called inactive in experiment [11], in experiment [1], in experiment [2], in experiment [3], in experiment [4] and in experiment [12]. For the same compound, the call in [6] and in experiment [8] was inactive. Besides, the Potency result in experiment [13], in experiment [7] and in experiment [16] was “inactive” throughout. In experiment [9], the Potency is 21.1 µM (active).
With `C[N+](C)(CCOc1ccccc1)Cc1cccs1`, the compound was classed as inactive in experiment [11], in experiment [1], in experiment [2], in experiment [3], in experiment [4] and in experiment [12]. The compound was called inactive in [6] and in experiment [8]. For the same compound, the Potency entry in experiment [13] and in [7] was “inactive” throughout.
With `C[N+]1(C)[C@@H]2CC(OC(=O)[C@H](CO)c3ccccc3)C[C@H]1[C@@H]1O[C@@H]12` (some centres not stated), the compound was classed as inactive in experiment [11], in experiment [1], in experiment [2], in [3], in experiment [4] and in [6]. Further, in experiment [8], the call was inactive. Further, the Potency result in experiment [5] and in [7] was “inactive” in each case.
